Laboratory results taken from PubChem BioAssay (NCI).
About 83,000 compounds went through this panel and 20% of them were active in at least one assay; those are over-represented in the sample as a whole.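 Plates (96-well) were seeded with cells, treated with compound at one concentration, and incubated for 48 hours before percent growth was determined.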 Unmarked numbers belong to inactive results. Active and inactive are the calls of the source. Rule for the calls: active = growth percent below 10; inactive = the rest.

Assays:
Test in all cases: NCI-60 one-dose screen, 48 h (100 = growth as untreated, 0 = no growth, -100 = all killed)
Settings in all cases: 10 µM unless noted
NCI-H23 lung = test system: NCI-H23 lung
NCI-H322M lung = test system: NCI-H322M lung
HOP-62 NSCLC = test system: HOP-62 NSCLC
NCI-H460 lung = test system: NCI-H460 lung
HOP-92 NSCLC = test system: HOP-92 NSCLC
NCI-H522 lung = test system: NCI-H522 lung
A549/ATCC NSCLC = test system: A549/ATCC NSCLC
786-0 renal = test system: 786-0 renal
COLO 205 colon = test system: COLO 205 colon
DU-145 prostate = test system: DU-145 prostate
K-562 leukemia = test system: K-562 leukemia
MALME-3M melanoma = test system: MALME-3M melanoma
MDA-MB-231 breast = test system: MDA-MB-231 breast
SF-268 CNS = test system: SF-268 CNS
SF-295 CNS = test system: SF-295 CNS
SF-539 CNS = test system: SF-539 CNS
UACC-257 melanoma = test system: UACC-257 melanoma
M14 melanoma = test system: M14 melanoma
HCT-15 colon = test system: HCT-15 colon
RXF 393 renal = test system: RXF 393 renal

SMILES	growth (NCI-H23 lung)	growth (NCI-H322M lung)	growth (HOP-62 NSCLC)	growth (NCI-H460 lung)	growth (HOP-92 NSCLC)	growth (NCI-H522 lung)	growth (A549/ATCC NSCLC)	growth (786-0 renal)	growth (COLO 205 colon)	growth (DU-145 prostate)	growth (K-562 leukemia)	growth (MALME-3M melanoma)	growth (MDA-MB-231 breast)	growth (SF-268 CNS)	growth (SF-295 CNS)	growth (SF-539 CNS)	growth (UACC-257 melanoma)	growth (M14 melanoma)	growth (HCT-15 colon)	growth (RXF 393 renal)
CN(O)c1nc(N(C)O)nc(N2CCOCC2)n1	66%	35.1%	34.5%	8.62% (active)	52.4%	31.4%	33%	21%	3.87% (active)	38.8%	9.56% (active)	48.5%	56%	29.3%	-30.2% (active)	38%	30%	16%	22.5%	–
O=S(=O)(c1ccccc1)n1cc2c(c1-c1ccccc1)CCc1sc(Nc3ccccc3)nc1-2	92.8%	75.6%	112%	86.6%	86.6%	77.7%	75.2%	89.7%	103%	90.1%	63.7%	105%	79.4%	86.7%	–	106%	96.5%	87.8%	83.8%	87%
N#C/C(=C\c1c(-c2ccccc2)[nH]c2ccccc12)S(=O)(=O)c1ccccc1	40.7%	60%	39.2%	16.1%	53%	54.9%	45.5%	51.3%	12.8%	21.2%	17.5%	76.5%	47.2%	53%	25.7%	-20.1% (active)	73.8%	42.8%	44.1%	–
CC/C=C\C[C@H](O)C/C=C1/C(=O)C=C[C@@H]1C/C=C\CCCC(=O)OCCS(=O)(=O)c1ccccc1	59%	71.2%	22.1%	42%	110%	-7.61% (active)	78.1%	60%	43.6%	47.7%	7.77% (active)	63.7%	40.2%	42.6%	100%	59.9%	66.8%	27.5%	62%	–
CSc1nc2c(c(=O)n1C)N=C1c3ccccc3C(=O)C1C(c1ccccc1)N2 (configuration not stated)	85%	95.1%	76.9%	76.2%	28.7%	103%	81.6%	91.9%	73.5%	81.9%	32.9%	42.6%	82.8%	81.7%	-10.6% (active)	68%	102%	62.2%	62.4%	–
CCN(CC)c1cc(C)c2cc(NC(=O)c3cccc(OC)c3)ccc2n1	85%	109%	107%	57.1%	29.1%	93.4%	80%	70%	89.7%	92.9%	13.4%	82.5%	55.5%	63.2%	–	77.3%	105%	77.3%	61.4%	51.3%
Clc1ccc(-c2nnc(COc3ccc(C4=NNC(c5ccco5)C4)cc3)o2)cc1 (configuration not stated)	61.5%	36.6%	105%	82.7%	76.8%	86.7%	45.6%	89.5%	105%	94.8%	80.7%	109%	82.7%	93.9%	–	95.6%	96.1%	88%	58.8%	91.7%
CCOc1ccccc1CN1CCc2nc3cc(C(C)(C)C)[nH]n3c(=O)c2C1	97%	101%	99.6%	107%	112%	77.1%	112%	90.8%	112%	115%	87.2%	107%	92.3%	105%	–	93.7%	108%	91.6%	97.4%	93.5%
CCCCc1ccc(NS(=O)(=O)c2cc3c4c(c2)CCN4C(=O)CC3)cc1	21.2%	32.7%	8.96% (active)	4.33% (active)	3.41% (active)	13.9%	10.6%	-1.95% (active)	14.5%	16.4%	7.56% (active)	17.8%	35.7%	5.78% (active)	–	7.3% (active)	16.3%	-12.8% (active)	32.6%	32.5%
CCOC(=O)c1c(Cl)c2c(n1Cc1ccccc1)-c1oncc1CCC2	86.9%	94%	80%	81%	84.7%	35.7%	43%	83.1%	56.9%	103%	18.6%	42.3%	64.4%	86.7%	–	74%	79.7%	55.3%	36.1%	64.3%
Cc1ccc(OCCCCCCNCCO)c(C)c1	19.8%	11.1%	10.1%	-20.9% (active)	12.8%	-8.65% (active)	5.92% (active)	11.3%	1.75% (active)	21.5%	6.98% (active)	-0.226% (active)	18%	4.83% (active)	–	-14.7% (active)	-8.91% (active)	-0.43% (active)	22.8%	-2.46% (active)
Nc1n[nH]c2ccc([C@@H]3Nc4ccc5[nH]ncc5c4[C@H]4[C@H]5CCC(C5)[C@H]43)cc12	31.4%	42.7%	35.7%	3.93% (active)	33.7%	-21.4% (active)	18.5%	24.1%	0.265% (active)	7.74% (active)	9.58% (active)	52.2%	11.8%	25%	14%	-15.8% (active)	69.4%	8.3% (active)	16.5%	25.6%
NC1C(N)C(N)C1N (configuration not stated)	102%	99.7%	104%	113%	79.6%	91.5%	99.8%	105%	107%	134%	99.5%	114%	94.2%	109%	126%	100%	101%	101%	109%	125%
CCCCCCc1cc2cc(-c3nc4ccccc4[nH]3)c(=Nc3ccccc3C)oc2cc1O	50.4%	62.8%	58%	44.8%	13.3%	14.3%	49.9%	46.8%	-94.3% (active)	67.4%	7.87% (active)	-29.3% (active)	41.6%	65.5%	–	75.3%	4.39% (active)	9.12% (active)	31.2%	28.5%
CSc1nc2c(c(=O)[nH]1)N=C1c3ccccc3C(=O)C1C(c1ccc(F)cc1)N2 (configuration not stated)	83.7%	92.3%	63.6%	51.7%	58.3%	75.9%	56.3%	71.5%	53.4%	103%	62.8%	56.1%	93.3%	65.5%	-29% (active)	68.7%	79.1%	43.4%	46.1%	–
